As a reminder, the inhibition is the relative decrease from the control value, in per cent.

The whole screen tested about 6,200 compounds, of which about 2,900 (47%) were called active. So high a share suggests a set chosen from earlier hits. The list shows a part of the results. Values without a mark were called inactive. Cut-off read from the data, not from the text of the source: active = inhibition above about 50%; inactive = the rest.

The record followed here is PubChem BioAssay AID1259343 (VanderVen Lab, College of Veterinary Medicine, Cornell …, 2017).

The nature of this experiment: Mycobacterium tuberculosis growth inhibition, primary screen (AID 1259343). The conditions noted are these: inhibition: at 10 µM, stronger effect = higher value; outcome: 10 uM.
For the compound `Cc1ccc(-c2nsc(SCC(=O)Nc3cccc([N+](=O)[O-])c3)n2)cc1`, the inhibition was 71.1% (active). As for `Cc1ccc(C(C)C)cc1OCCCn1cnc2ccccc21`, the inhibition was 78.4% (active). As for `CCc1cc(=O)[nH]c(-n2nc(C)cc2NC(=O)c2ccc(-c3ccccc3)cc2)n1`, the figure is 103% (active); as for `Cc1cccc(-c2ncc(CNCCCc3ccccc3)cn2)c1`, 24.1%. As for `Cc1ccn2c(=O)nc(SCc3cccc(C(F)(F)F)c3)nc2c1`, the inhibition is 2.92%. Consider `N#Cc1cnc(N(Cc2cccc(O)c2)CC2CC2)c(Cl)c1`, for which the inhibition is -4.43%. Take `Fc1ccc(NN=Cc2ccccn2)c(F)c1`: the inhibition is 103% (active). As for `COc1ccc(-c2cnnc(N3CCC(c4ccccc4Cl)C3)n2)cc1` (stereo not given), the entry is “inactive”.

Regarding `CCOC(=O)COc1ccc(C)cc1C(=O)c1cnc2c(c1)COc1ccccc1-2`, the inhibition was 61.1% (active). With `Cc1cc(=O)[nH]c(-n2nc(C)cc2NC(=O)c2cccc(C(F)(F)F)c2)n1`, the inhibition was 102% (active). Take `C(=Nn1c(-c2ccccc2)csc1=NCc1ccccc1)c1cccnc1`: the inhibition was 28.2%. For `c1ccc(-c2noc(CN3CCCC(c4ccccc4)C3)n2)cc1` (stereo not given), the inhibition result is “inactive”. Then `Nc1ccc(Oc2cc(N)cc(Oc3ccccc3)c2)cc1`, with -36.6%; and `CCCCc1ccc(N=Cc2c(C)c(C#N)c(=O)n(CCCC)c2O)cc1`, with 4.37%; and `Cc1nn2c(-c3ccccc3Cl)cc(C(=O)O)nc2c1-c1ccccc1`, with 71.1% (active).

`O=S(=O)(Nc1ccc(F)cc1F)c1ccc(Cl)cc1F`: the inhibition was -21.9%. Then `NC(=O)c1cccc(COc2cc(Cl)cc(Cl)c2)c1`, with 49.7%; and `O=C(Cc1cc(-c2ccc3c(c2)OCO3)on1)NCc1cccs1`, with 90.9% (active).

Regarding `FCCCN1CCc2onc(-c3ccc(-c4ccccc4)cc3)c2C1`, the inhibition was 38.4%. In the case of `CCCc1nc(N2C[C@@H]3[C@H](C2)[C@H]2CC[C@@H]3O2)no1`, the inhibition is -30.4%. Turning to `CCCC(=O)OCC(=O)Nc1ccc2ccccc2c1`, the inhibition was 33.2%.

Turning to `FC(F)(F)c1nnc(N2CCN(c3ccc(Cl)cc3)CC2)s1`, the inhibition was 18.9%.

With `CC(=NNc1nc(C)cs1)c1ccc(Cl)cc1`, the inhibition was 0.03%. As for `O=S(=O)(Nc1ccc2c(c1)OC1(CCCC1)O2)c1cccs1`, the figure is 27%; as for `CCOc1ccc(-c2nc(CN3N=NC4C(=O)N(c5ccc(C)c(Cl)c5)C(=O)C43)c(C)o2)cc1` (stereo not given), 20.2%; as for `CN(Cc1ccccc1)C(=O)NCCc1ccc2c(c1)CCO2`, 66.7% (active).

As for `Cc1ccc(C(=O)OCc2cc(C)on2)c(O)c1`, the inhibition is -29.5%.

Take `O=c1c2ccccc2nnn1Cc1ccc(Cl)cc1`: the inhibition is 103% (active). As for `CCOC(=O)c1nn(-c2ccccc2)c(=O)cc1NC(=O)c1ccc(C(C)(C)C)cc1`, the figure is -13.4%. As for `Nc1ccc(-n2cnc3ccccc32)cc1`, the inhibition is 90.2% (active). As for `CN(CC(=O)Nc1ccccc1Br)C1CCc2ccccc21` (stereo not given), the inhibition was 34.1%. As for `COc1cc(NC(=O)CNCCN2CCOC2=O)ccc1Cl`, the figure is 55.3% (active); as for `O=C(NCC12CC3CC(CC(C3)C1)C2)c1ccccc1`, 25.9%. Then `N#Cc1c(C(F)(F)F)cc(=O)n2c1[nH]c1ccccc12`, with 101% (active); and `CCOC(=O)N1CCN(C(=O)CCc2ccc(-c3ccc(OC)cc3)n2-c2ccc(SC)cc2)CC1`, with 13.6%; and `CCCNC(=O)CN1CCc2cc(Br)ccc21`, with 74.1% (active).

As to `c1ccc(-c2nc3c(ccc4ccccc43)[nH]2)nc1`, the inhibition was 96.1% (active).

In the case of `COc1cc(C(=O)N2CCOC(COc3cccc(C(F)(F)F)c3)C2)ccc1F` (stereo not given), the inhibition was 62.2% (active).

`O=c1c2ccccc2oc2nc(C3CCCCC3)n(Cc3ccccc3)c(=O)c12`: the inhibition was -13.4%.

As for `CC(C)n1ncc2cc(N)cnc21`, the inhibition is 83.8% (active). For the compound `COc1ccc(-n2nnnc2SCCOc2ccc(Br)cc2)cc1`, the inhibition entry was “inactive”. Regarding `CCCc1nnc(SCc2ccc(OCCC(C)C)cc2)n1N`, the inhibition was 37.1%.

With `CN(Cc1ccc(Cl)cc1)Cc1cc2c(cc1O)CCC2`, the inhibition is 22.8%. Then `CCCNC(=O)c1ccc(Oc2ccc(F)cc2)cc1`, with 90.3% (active); and `Cc1ccc(CSc2nc(CC(=O)NCC(C)C)cs2)cc1`, with 58.9% (active); and `O=C(Nc1ccc(N2CCc3ccccc32)cc1)C1CCOC1` (stereo not given), with 74.7% (active).

Consider `Cc1cc(O)c(CN2CCOCC2)c2c1C(=O)/C(=C/c1cc3cc(Br)ccc3o1)O2`, for which the inhibition was 45.4%.

In the case of `Cc1ccc(CN(C)Cc2nc(CC3CC3)no2)o1`, the inhibition result was “inactive”. As to `Nc1cccc2c([N+](=O)[O-])cccc12`, the inhibition is 8.31%. Then `O=C(Nc1ccn(-c2ccccc2)n1)C1CCCC1`, with 21.5%; and `O=C(CNc1ccc(Cl)cc1F)N1CCCc2ccccc21`, with 50.7% (active); and `CNC(=O)NC(=O)C(C)Sc1nnc(SCC(C)C)s1` (stereo not given), with 89.7% (active). As for `O=C(Nc1ccc(Oc2ccccc2)nc1)C1CCN(C(=O)[C@@H]2C[C@@H]3C=C[C@H]2C3)CC1`, the figure is 56.1% (active). Regarding `COc1ccc(Br)cc1CN(C)CC(=O)Nc1cc(Cl)cc(Cl)c1`, the inhibition is -7.89%. As for `O=S(Cc1cccc(C(F)(F)F)c1)Cc1ccc(Cl)cc1Cl` (stereo not given), the figure is 42.1%; as for `CCCc1cc(=O)[nH]c(-n2nc(C)cc2NC(=O)c2ccc(Br)cc2)n1`, 99.8% (active).

`CN(Cc1cnccn1)c1ccc(-c2nc(-c3cccc(Cl)c3)no2)cn1`: the inhibition was 80.1% (active). For the compound `CCc1cccc2c3c([nH]c12)C(CC)(CC(=O)O)OCC3` (stereo not given), the inhibition was 56.6% (active). Turning to `N#Cc1ccc(NS(=O)(=O)c2ccc(F)c(Cl)c2)nc1`, the inhibition is 27%. Consider `COc1cccc(CC(=O)N2CCOC(COc3ccc(F)cc3)C2)c1` (stereo not given), for which the inhibition was 24%. Then `Cc1nc2ccccn2c1C(=O)OCc1cc(-c2ccco2)on1`, with 33.3%; and `NC(=O)c1ccsc1NC(=O)c1ccc([N+](=O)[O-])s1`, with -3.4%. As for `S=c1[nH]cc(-c2ccc(Cl)cc2)o1`, the figure is -9.85%; as for `Cc1cccc(CNC(=O)c2ccc(-c3ccc(Oc4ccccc4)cc3)s2)c1`, 82.4% (active). On to `CCCCNC(=O)NCC12CC3CC(CC(C3)C1)C2`, for which the inhibition is 74.1% (active).
